Data taken from PubChem BioAssay AID1159580 (chemical genetic matrix, 2015).
The whole screen tested about 5,500 compounds, of which about 2,000 (36%) were called active. Inconclusive results (about 18%) are left out. Rule as the data show it: active = normalized growth mostly below about 0.91 (no sharp cut-off); inconclusive = no clear call, values can overlap the other calls; inactive = mostly above about 0.92. The list shows a part of the results.

Test: chemical genetic growth profiling, strain panel (AID 1159580);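 also: tested at 20 µM; growth read once vehicle control cultures reached saturation at 30 °C; 1 = growth at the plate median or of vehicle wells; lower values mean less growth of the strain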
Details: growth OD

Measured: normalized growth

NC[C@H]1O[C@H](OC2[C@@H](N)C[C@@H](N)[C@H](O[C@H]3O[C@H](CO)[C@@H](O)[C@H](N)[C@H]3O)[C@H]2O)[C@H](O)[C@@H](O)[C@@H]1O (some centres undefined)
inactive: S. cerevisiae deletion strains, locus YJR066W, strain TOR1, active compounds read low 0.956 | S. cerevisiae deletion strains, locus YJR075W, strain HOC1, active compounds read low 0.996 | S. cerevisiae deletion strains, locus YKL009W, strain mrt4, active compounds read low 0.985 | S. cerevisiae deletion strains, locus YKL068W, active compounds read low 0.986 | S. cerevisiae deletion strains, locus YKL085W, strain MDH1 (second series), active compounds read low 0.98 | S. cerevisiae deletion strains, locus YKL085W, strain MDH1, active compounds read low 0.98 | S. cerevisiae deletion strains, locus YKL160W, strain elf1, active compounds read low 0.979 | S. cerevisiae deletion strains, locus YKR001C, strain vps1, active compounds read low 0.994 | S. cerevisiae deletion strains, locus YKR026C, strain gcn3, active compounds read low 0.998 | S. cerevisiae deletion strains, locus YKR091W, strain srl3, active compounds read low 1.01 | S. cerevisiae deletion strains, locus YLL001W, strain dnm1, active compounds read low 0.973 | S. cerevisiae deletion strains, locus YLL026W, active compounds read low 1.01 | S. cerevisiae deletion strains, locus YLL041C, strain sdh2, active compounds read low 0.999 | S. cerevisiae deletion strains, locus YLR027C, strain aat2, active compounds read low 1.01 | S. cerevisiae deletion strains, locus YLR039C, strain RIC1, active compounds read low 0.927 | S. cerevisiae deletion strains, locus YLR058C, strain SHM2, active compounds read low 0.978 | S. cerevisiae deletion strains, locus YLR102C, strain apc9, active compounds read low 0.984 | S. cerevisiae deletion strains, locus YLR113W, strain HOG1, active compounds read low 1 | S. cerevisiae deletion strains, locus YLR221C, strain rsa3, active compounds read low 1.01 | S. cerevisiae deletion strains, locus YLR258W, strain gsy2, active compounds read low 1 | S. cerevisiae deletion strains, locus YLR262C, strain YPT6 (second series), active compounds read low 0.994 | S. cerevisiae deletion strains, locus YLR262C, strain YPT6, active compounds read low 1.04 | S. cerevisiae deletion strains, locus YLR268W, strain sec22, active compounds read low 0.986 | S. cerevisiae deletion strains, locus YLR320W, strain mms22, active compounds read low 0.987 | S. cerevisiae deletion strains, locus YLR330W, strain CHS5, active compounds read low 0.993 | S. cerevisiae deletion strains, locus YLR342W, strain FKS1 (second series), active compounds read low 1 | S. cerevisiae deletion strains, locus YLR342W, strain FKS1, active compounds read low 0.995 | S. cerevisiae deletion strains, locus YLR357W, strain rsc2, active compounds read low 0.979 | S. cerevisiae deletion strains, locus YLR370C, strain arc18, active compounds read low 0.993 | S. cerevisiae deletion strains, locus YLR371W, strain rom2, active compounds read low 0.981 | S. cerevisiae deletion strains, locus YLR384C, strain iki3, active compounds read low 0.994 | S. cerevisiae deletion strains, locus YLR418C, strain cdc73, active compounds read low 0.97 | S. cerevisiae deletion strains, locus YML016C, strain PPZ1, active compounds read low 0.99 | S. cerevisiae deletion strains, locus YML032C, strain rad52, active compounds read low 0.984 | S. cerevisiae deletion strains, locus YML120C, strain ndi1, active compounds read low 0.999 | S. cerevisiae deletion strains, locus YML124C, strain tub3, active compounds read low 0.984 | S. cerevisiae deletion strains, locus YMR058W, strain fet3, active compounds read low 1 | S. cerevisiae deletion strains, locus YMR078C, strain ctf18, active compounds read low 0.969 | S. cerevisiae deletion strains, locus YMR125W, strain sto1, active compounds read low 0.973 | S. cerevisiae deletion strains, locus YMR129W, active compounds read low 0.997 | S. cerevisiae deletion strains, locus YMR205C, strain PFK2, active compounds read low 0.975 | S. cerevisiae deletion strains, locus YMR223W, strain ubp8, active compounds read low 0.957 | S. cerevisiae deletion strains, locus YMR231W, strain pep5, active compounds read low 0.993 | S. cerevisiae deletion strains, locus YMR263W, strain SAP30, active compounds read low 0.999 | S. cerevisiae deletion strains, locus YMR307W, strain GAS1, active compounds read low 1.03 | S. cerevisiae deletion strains, locus YNL067W, strain RPL9B, active compounds read low 0.997 | S. cerevisiae deletion strains, locus YNL071W, strain lat1, active compounds read low 0.998 | S. cerevisiae deletion strains, locus YNL153C, strain GIM3, active compounds read low 0.993 | S. cerevisiae deletion strains, locus YNL183C, strain NPR1, active compounds read low 0.969 | S. cerevisiae deletion strains, locus YNL209W, strain ssb2, active compounds read low 0.996 | S. cerevisiae deletion strains, locus YNL233W, strain BNI4, active compounds read low 0.993 | S. cerevisiae deletion strains, locus YNL248C, strain rpa49, active compounds read low 0.988 | S. cerevisiae deletion strains, locus YNL250W, strain rad50, active compounds read low 0.974 | S. cerevisiae deletion strains, locus YNL271C, strain bni1, active compounds read low 0.978 | S. cerevisiae deletion strains, locus YNL298W, strain CLA4, active compounds read low 0.97 | S. cerevisiae deletion strains, locus YNL307C, strain MCK1, active compounds read low 0.971 | S. cerevisiae deletion strains, locus YNL322C, strain KRE1 (second series), active compounds read low 0.986 | S. cerevisiae deletion strains, locus YNL322C, strain KRE1, active compounds read low 0.996 | S. cerevisiae deletion strains, locus YNR049C, strain mso1, active compounds read low 0.992 | S. cerevisiae deletion strains, locus YNR052C, strain pop2, active compounds read low 0.973 | S. cerevisiae deletion strains, locus YOL006C, strain TOP1, active compounds read low 0.968 | S. cerevisiae deletion strains, locus YOL012C, strain htz1 1.24 | S. cerevisiae deletion strains, locus YOL147C, strain pex11, active compounds read low 0.982 | S. cerevisiae deletion strains, locus YOR001W, strain rrp6, active compounds read low 1.02 | S. cerevisiae deletion strains, locus YOR061W, strain CKA2, active compounds read low 0.989 | S. cerevisiae deletion strains, locus YOR069W, strain VPS5, active compounds read low 0.989 | S. cerevisiae deletion strains, locus YOR070C, strain gyp1, active compounds read low 0.998 | S. cerevisiae deletion strains, locus YOR080W, strain dia2, active compounds read low 1 | S. cerevisiae deletion strains, locus YOR083W, strain WHI5, active compounds read low 0.988 | S. cerevisiae deletion strains, locus YOR106W, strain vam3, active compounds read low 0.976 | S. cerevisiae deletion strains, locus YOR136W, strain idh2, active compounds read low 0.984 | S. cerevisiae deletion strains, locus YOR144C, strain elg1, active compounds read low 0.987 | S. cerevisiae deletion strains, locus YOR184W, strain ser1, active compounds read low 0.971 | S. cerevisiae deletion strains, locus YOR231W, strain MKK1, active compounds read low 0.983 | S. cerevisiae deletion strains, locus YOR265W, strain rbl2, active compounds read low 1 | S. cerevisiae deletion strains, locus YOR270C, strain vph1, active compounds read low 1.02 | S. cerevisiae deletion strains, locus YOR290C, strain snf2, active compounds read low 0.949 | S. cerevisiae deletion strains, locus YOR316C, strain cot1, active compounds read low 0.98 | S. cerevisiae deletion strains, locus YPL051W, strain arl3, active compounds read low 0.992 | S. cerevisiae deletion strains, locus YPL078C, strain atp4, active compounds read low 0.992 | S. cerevisiae deletion strains, locus YPL106C, strain sse1, active compounds read low 0.998 | S. cerevisiae deletion strains, locus YPL240C, strain hsp82, active compounds read low 0.987 | S. cerevisiae deletion strains, locus YPL256C, strain CLN2, active compounds read low 0.994 | S. cerevisiae deletion strains, locus YPR119W, strain clb2, active compounds read low 0.977 | S. cerevisiae deletion strains, locus YPR141C, strain kar3, active compounds read low 0.962 | S. cerevisiae deletion strains, locus YPR163C, strain tif3, active compounds read low 0.978 | S. cerevisiae deletion strains, locus YPR167C, strain met16, active compounds read low 0.981 | S. cerevisiae deletion strains, strain wtn01, active compounds read low 0.989 | S. cerevisiae strains, strain wild type, active compounds read low 0.995
